Sampled rows, rich in hits. Any-hit rate of the full collection: about 10%.
RORg inh: ROR gamma (mouse) transcription inhibition. P51450. Drosophila S2 Gal4-RORgamma UAS-luciferase reporter, 20 h. Potency, µM (highest dose often 53.6 µM), without a hit: at the top dose activity change, negative = inhibition, most hits filed as inhibitors. 310,000 tested, 5.4% active. AID 2551; note: % is set by controls: 0 for no effect and ±100 for the full control effect; nearly all actives have a fitted effect of over 60% in size
Target sequence (P51450 whole entry, looked up, the tested form may be a part): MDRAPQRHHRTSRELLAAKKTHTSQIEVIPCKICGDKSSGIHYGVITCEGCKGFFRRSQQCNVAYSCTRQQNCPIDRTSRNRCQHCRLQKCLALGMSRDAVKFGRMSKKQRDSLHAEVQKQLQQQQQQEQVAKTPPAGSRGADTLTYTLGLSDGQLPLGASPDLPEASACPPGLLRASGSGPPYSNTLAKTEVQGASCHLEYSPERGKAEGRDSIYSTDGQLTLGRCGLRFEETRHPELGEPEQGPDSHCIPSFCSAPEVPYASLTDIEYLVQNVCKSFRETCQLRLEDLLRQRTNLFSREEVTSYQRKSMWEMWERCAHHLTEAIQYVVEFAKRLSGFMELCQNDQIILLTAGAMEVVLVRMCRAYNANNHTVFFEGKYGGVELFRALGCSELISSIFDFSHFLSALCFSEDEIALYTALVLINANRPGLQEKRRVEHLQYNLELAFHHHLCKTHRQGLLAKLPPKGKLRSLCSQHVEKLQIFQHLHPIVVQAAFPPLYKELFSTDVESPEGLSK
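Luminescence from a UAS-regulated Photinus luciferase reporter in stably transfected Drosophila Schneider cells is measured; decreased signal marks ROR gamma inhibition. Fusion expression is induced by 700 uM copper sulfate for 20 hr.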
SW480 rerep: induces DNA re-replication in SW480 colon adenocarcinoma cells | 340,000 tested, 1.8% active | AID 624297 | Potency, µM (doses to about 46.1 µM), for inactives: top-dose re-replication activation, most hits filed as activators | SW480 DNA re-replication, Hoechst DNA content imaging, 48 h; note: % of control where 0% means no effect; nearly all actives have a fitted effect of over 55% in size
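Readout is total intensity of Hoechst-stained nuclei, excited at 405 nm and collected at 500-530 nm. Compound treatment lasted 48 hr at 37 C in 5% CO2 before staining.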
KB-3-1 cytotox: KB-3-1 parental cell cytotoxicity; Potency, µM (top dose mostly 46.1 µM), usual class: cytotoxic; KB-3-1 viability, CellTiter-Glo ATP luminescence, 72 h; 400,000 tested, 1.4% active; note: % is set by controls: 0 for no effect and ±100 for the full control effect; nearly all actives have a fitted effect of over 60% in size
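KB-3-1 cells, DMEM (no phenol red) + 10% FBS; compound by pin transfer, 72 h, 37 °C. Readout: CellTiter-Glo luminescence after 10 min. Data normalized, curve-fitted.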
KB-V1 cytotox: kills drug-selected multidrug resistant KB-V1 cells; KB-V1 MDR cells viability, CellTiter-Glo, 72 h; Potency, µM (titrated, usually from 46.1 µM), most hits filed as cytotoxic; 400,000 tested, 3.4% active; AID 1347076; note: % is set by controls: 0 for no effect and ±100 for the full control effect; nearly all actives have a fitted effect of over 60% in size
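KB-V1 MDR subline cells in DMEM (phenol-red free, 10% FBS) exposed to compounds in qHTS concentration series for 72 h at 37 degrees C. Viability read by CellTiter-Glo luminescence; concentration-effect curves fitted after normalization and correction.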
VP16 counter: Gal4-VP16 reporter inhibition counter-screen. AID 2546. Potency, µM (titrated, usually from 53.6 µM), without a hit: at the top dose activity, negative = inhibition, actives largely listed as inhibitors. Drosophila S2 Gal4-VP16 UAS-luciferase, luminescence, 20 h. 310,000 tested, 3.5% active;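 note: Gal4-VP16 expression switched on by copper sulfate through the metallothionein promoter; % is set by controls: 0 for no effect and ±100 for the full control effect; nearly all actives have a fitted effect of over 50% in size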
MCF10A rereplic: DNA re-replication induction in MCF 10a cells; MCF 10A DNA re-replication, Hoechst nuclear intensity, 48 h; Potency, µM (doses to about 46.1 µM), without a hit: at the highest dose activity, positive = re-replication, hits mostly activators; 350,000 tested, 2.9% active; AID 624296; note: % of control where 0% means no effect; nearly all actives have a fitted effect of over 50% in size
* = called active by the depositor; i = inactive; ? = inconclusive; . = no result given; [ ] = remark or other dose. Calls come from the whole dose curve; as a rule, active = well fitted curve in the direction sought with a large enough effect; inconclusive = small, poorly fitted or top-dose-only effect, or another doubt; inactive = no such curve, though single readings can be large; an effect the other way counts as inactive or inconclusive. Potency is the fitted concentration of half-maximal effect.

SMILES	RORg inh	SW480 rerep	KB-3-1 cytotox	KB-V1 cytotox	VP16 counter	MCF10A rereplic
Nc1ccc([N+](=O)[O-])c(N)c1	27%	.	.	.	8%	.
O=C(/C=C/c1ccco1)NC(=S)Nc1ccc(N2CCOCC2)c(Cl)c1	1.8µM*	5.2µM*	4.1µM*	?	-19%	?
CCn1c(COc2ccccc2C)nnc1SCC(=O)CC(=O)Nc1ccccc1OC	10µM*	0%	i	8.2µM*	13µM*	?
CCOP(=O)(OCC)C(Cc1ccc(OC)c(OC)c1)N=C(c1ccccc1)c1ccccc1 (centres undefined)	.	.	i	15µM*	.	.
C[C@@]12C(=O)Nc3ccc(Br)cc3C(=O)N1[C@H]1c3cc(Cl)ccc3OC[C@@H]1[C@@H]2c1ccccc1	.	8%	i	i	.	9%
CCN(Cc1ccccc1)c1ccc(/C=N/NC(=S)NC(C)C)cc1	1.3µM*	?	?	?	1.3µM*	?
COc1ccc(C)cc1NC(=O)c1cc(C2CC2)nc2c1c(C)nn2C1CCS(=O)(=O)C1 (centres undefined)	.	-2%	i	4.6µM*	.	-5%
COc1ccc(-n2c(N)c(-c3nc4ccccc4n3C)sc2=S)cc1	6.3µM*	0%	i	i	-13%	16%
CN(C)Cc1ccccc1-c1nc(N(C)Cc2ccco2)c2ccccc2n1	-18%	.	.	.	0%	.
CCc1cc(C(=O)c2ccc(OC)cc2)c(NC(=O)CN2CCCCC2)s1	7.1µM*	-5%	i	?	-24%	-1%
COc1cccc(Oc2cnc(N)nc2-c2ccc(OC)cc2O)c1	33%	7.3µM*	6.5µM*	2.6µM*	0%	6.5µM*
CCCN(S(=O)(=O)c1ccccc1F)S(=O)(=O)c1ccccc1Br	-14%	?	i	i	5%	21µM*
O=C(COc1ccc(Cl)cc1)NCCNc1ccc([N+](=O)[O-])cc1	9%	-37%	i	i	3%	-3%
COc1cc(/C=C/c2cc(C(F)(F)F)[nH]c(=O)n2)cc(OC)c1OC	?	21µM*	?	i	?	?
CC(=O)c1ccc(NC(=S)Nc2cccc3cnccc23)cc1	-4%	-13%	i	i	-6%	-4%
O=C(NC(=S)NNC(=O)c1ccc(Cl)cc1Cl)c1cccnc1	13µM*	-1%	i	i	20µM*	?
C#C[C@]1(OC(C)=O)CCC2C3CCC4=CC(=O)CC[C@@H]4C3CC[C@@]21C (some centres undefined)	3%	-2%	?	9.2µM*	1%	10%
COC(=O)CSc1ncnc2c1cnn2Cc1ccccc1	10µM*	-5%	i	i	-28%	0%
Cc1[nH]n(-c2ccccc2)c(=O)c1C=Nc1cccc2cccnc12	0.63µM*	?	?	18µM*	0.63µM*	9%
CCOc1cccc(-c2c(C(=O)N/N=C/c3ccco3)nnn2-c2nonc2N)c1	11µM*	-2%	i	i	25µM*	9%
Cc1csc2nc(O)c(C(=O)NCCC3=CCCCC3)c(=O)n12	.	0%	i	9.2µM*	.	?
COc1ccc(OC2C=CC(C#Cc3ccc(F)cc3F)OC2CO)cc1 (centres undefined)	28%[10 µM]	.	.	.	-7%[10 µM]	.
O=C(COC(=O)c1ccccc1)Nc1ccc2[nH]c(=O)[nH]c2c1	.	-114%	i	?	.	?
CCN(CC)S(=O)(=O)c1ccc(NC(=O)NCc2noc3ccc(C)cc23)cc1	.	.	?	i	.	.
COc1cccc(NC(=O)CCc2c(C)nc3ncnn3c2C)c1	.	.	i	i	.	.
CC1CCN(C(=O)Nc2ccc3nc(-c4ccco4)c(-c4ccco4)nc3c2)CC1	.	.	i	?	.	.
CCCC(C(=O)Nc1cccc(S(=O)(=O)N2CCCC2)c1)c1ccccc1 (centres undefined)	.	-61%	?	i	.	9%
